From ChEMBL document CHEMBL3988442, “University of Dundee, Small-Polar-MMV Screening Library” (2021) come the findings set out here.

Design in all cases: scale not given: direction of the effect not stated beside the values
Test [1] addresses Protein translocase subunit SecA (Escherichia coli (strain K12)) (UniProt P10408). Briefly: Assay to Identify E. coli SecA ATPase Inhibitors. The test is classed as functional. The conditions noted are these: 30 µM.
In test [2] the target is T1, Ubiquitin-activating enzyme e1, putative (Leishmania donovani (strain BPK282A1)) (UniProt E9BSI1).
T1 sequence (whole entry): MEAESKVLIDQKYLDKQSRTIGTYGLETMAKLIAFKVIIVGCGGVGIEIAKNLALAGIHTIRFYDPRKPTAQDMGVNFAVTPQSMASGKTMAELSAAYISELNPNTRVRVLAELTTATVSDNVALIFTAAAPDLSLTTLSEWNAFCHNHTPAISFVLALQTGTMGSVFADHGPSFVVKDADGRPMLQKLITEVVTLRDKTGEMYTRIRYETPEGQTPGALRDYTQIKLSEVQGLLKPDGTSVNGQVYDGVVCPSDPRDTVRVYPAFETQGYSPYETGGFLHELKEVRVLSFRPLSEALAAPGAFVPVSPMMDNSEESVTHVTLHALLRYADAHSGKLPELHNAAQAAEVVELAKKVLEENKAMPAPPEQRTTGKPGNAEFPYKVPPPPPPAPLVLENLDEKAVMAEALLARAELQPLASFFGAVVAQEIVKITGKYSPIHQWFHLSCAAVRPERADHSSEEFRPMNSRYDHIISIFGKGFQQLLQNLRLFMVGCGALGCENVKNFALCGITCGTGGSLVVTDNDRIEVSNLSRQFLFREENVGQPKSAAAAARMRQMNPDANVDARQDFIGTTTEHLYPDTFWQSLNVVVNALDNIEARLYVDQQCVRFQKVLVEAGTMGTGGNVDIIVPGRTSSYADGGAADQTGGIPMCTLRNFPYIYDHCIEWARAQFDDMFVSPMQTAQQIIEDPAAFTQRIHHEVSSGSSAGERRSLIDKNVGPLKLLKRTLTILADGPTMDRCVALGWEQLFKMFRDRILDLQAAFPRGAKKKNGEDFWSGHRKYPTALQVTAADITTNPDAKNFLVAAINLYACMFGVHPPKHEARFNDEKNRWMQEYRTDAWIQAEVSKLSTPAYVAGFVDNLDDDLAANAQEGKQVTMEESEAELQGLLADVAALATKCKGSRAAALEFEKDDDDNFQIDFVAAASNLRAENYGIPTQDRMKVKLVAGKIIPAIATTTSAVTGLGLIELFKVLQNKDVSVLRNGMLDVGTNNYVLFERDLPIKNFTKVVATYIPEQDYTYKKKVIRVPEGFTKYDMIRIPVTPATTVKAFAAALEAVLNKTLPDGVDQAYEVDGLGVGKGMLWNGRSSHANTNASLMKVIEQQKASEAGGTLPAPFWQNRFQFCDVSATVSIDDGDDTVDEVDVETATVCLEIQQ
Briefly: Leishmania donovani Ubiquitin Activating Enzyme (LdE1). It counts as functional. The conditions noted are these: 30 µM.

Test [3] concerns the target Sialic acid-binding Ig-like lectin 9 (Homo sapiens) (UniProt Q9Y336). Briefly: Hs-Siglec9 ALPHAscreen SOP 20170721. The conditions noted are these: 10 µM. On the technique in general: Bead proximity is the source of the signal in Alpha formats.
A further test concerns Trypanosoma cruzi. Briefly: Trypanosoma cruzi phosphomannomutase and mannose-1-phosphate guanylyltransferase assay. It counts as functional. As to conditions: 10 µM.
The target of test [4] is T2, Arginase-2, mitochondrial (Homo sapiens) (UniProt P78540).
T2 sequence (whole entry): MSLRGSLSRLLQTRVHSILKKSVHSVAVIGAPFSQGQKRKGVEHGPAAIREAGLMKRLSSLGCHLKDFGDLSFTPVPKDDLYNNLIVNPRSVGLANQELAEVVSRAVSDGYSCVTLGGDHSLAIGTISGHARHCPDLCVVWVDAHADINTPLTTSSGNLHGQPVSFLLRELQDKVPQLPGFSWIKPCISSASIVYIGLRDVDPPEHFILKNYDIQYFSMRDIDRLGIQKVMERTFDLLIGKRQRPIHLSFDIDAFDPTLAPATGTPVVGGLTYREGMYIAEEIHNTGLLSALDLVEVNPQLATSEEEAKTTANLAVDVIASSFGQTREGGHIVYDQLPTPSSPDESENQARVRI
Briefly: in vitro enzyme assay to detect the production of urea directly proportional to the activity of Arginase II. Further: in the data most compounds retested in dose-response had high values. The test is classed as functional. As to conditions: 33.3 µM.

Test [5] concerns the target T3, Proteasome subunit beta (Trypanosoma cruzi) (UniProt O96673).
T3 sequence (whole entry): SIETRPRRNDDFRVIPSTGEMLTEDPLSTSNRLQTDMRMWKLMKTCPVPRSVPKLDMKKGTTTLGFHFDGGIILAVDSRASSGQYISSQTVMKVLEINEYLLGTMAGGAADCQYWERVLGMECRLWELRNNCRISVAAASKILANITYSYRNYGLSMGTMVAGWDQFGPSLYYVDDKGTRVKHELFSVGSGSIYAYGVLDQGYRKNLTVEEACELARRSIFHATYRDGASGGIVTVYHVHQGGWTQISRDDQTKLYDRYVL
Nature of the test: Trypanosoma cruzi proteasome chymotrypsin-like activity (TcProtChymo) assay. Further: in the data most compounds retested in dose-response had high values. The test is classed as functional. As to conditions: 9.37 µM.

The next test is filed under the species Homo sapiens. Nature of the test: To identify inhibition of the IFN signalling (Jak-Stat) pathway via expression of an eGFP reporter gene under the control of an IFN-stimulated response element (ISRE) containing MxA promoter. It counts as functional. As to conditions: 30 µM. (In general: Reporter assays use an easily measured gene product as a stand-in for the process of interest.)

The target in test [6] is T4, Tyrosyl-tRNA synthetase, putative (Trypanosoma cruzi (strain CL Brener)) (UniProt Q4DSP6).
T4 sequence (whole entry): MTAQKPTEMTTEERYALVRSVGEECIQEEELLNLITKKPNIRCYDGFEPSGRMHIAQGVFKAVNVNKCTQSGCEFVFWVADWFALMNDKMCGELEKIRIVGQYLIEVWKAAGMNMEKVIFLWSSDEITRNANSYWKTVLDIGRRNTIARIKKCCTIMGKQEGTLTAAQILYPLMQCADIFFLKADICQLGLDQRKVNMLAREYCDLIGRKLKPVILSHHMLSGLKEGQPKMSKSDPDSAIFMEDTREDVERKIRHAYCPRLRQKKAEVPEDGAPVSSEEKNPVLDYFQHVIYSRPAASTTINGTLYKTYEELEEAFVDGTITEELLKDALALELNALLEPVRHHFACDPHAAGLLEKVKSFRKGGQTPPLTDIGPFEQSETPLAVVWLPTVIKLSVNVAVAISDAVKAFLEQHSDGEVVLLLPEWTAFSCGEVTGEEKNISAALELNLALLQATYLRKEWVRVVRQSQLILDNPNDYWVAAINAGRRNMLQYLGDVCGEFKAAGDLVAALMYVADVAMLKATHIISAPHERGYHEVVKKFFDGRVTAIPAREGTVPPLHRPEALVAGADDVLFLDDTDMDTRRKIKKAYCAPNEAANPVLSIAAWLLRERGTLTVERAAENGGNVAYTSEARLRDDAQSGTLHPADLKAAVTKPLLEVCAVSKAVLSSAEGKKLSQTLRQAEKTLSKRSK
Briefly: Trypanosoma cruzi tyrosyl tRNA synthetase (TcYRS) _High Tyrosine SOP. Further: in the data most compounds retested in dose-response had high values. The test is classed as functional. The conditions noted are these: 30 µM.

Test [7] concerns the target T4, Tyrosyl-tRNA synthetase, putative (Trypanosoma cruzi (strain CL Brener)). Briefly: Trypanosoma cruzi tyrosyl tRNA synthetase (TcYRS) SOP. The test is classed as functional. As to conditions: 30 µM.
The target in test [8] is Chromo domain-containing protein 1 (Saccharomyces cerevisiae (strain ATCC 204508 / S288c) (Baker's yeast)) (UniProt P32657). Briefly: ScCHD-1 Enzyme Inhibition Assay. Further: in the data most compounds retested in dose-response had high values. The test is classed as functional. The conditions noted are these: 30 µM.
Sequence of Chromo domain-containing protein 1 (Saccharomyces cerevisiae (strain ATCC 204508 / S288c) (Baker's yeast)) (P32657 whole entry, the tested form may be a part): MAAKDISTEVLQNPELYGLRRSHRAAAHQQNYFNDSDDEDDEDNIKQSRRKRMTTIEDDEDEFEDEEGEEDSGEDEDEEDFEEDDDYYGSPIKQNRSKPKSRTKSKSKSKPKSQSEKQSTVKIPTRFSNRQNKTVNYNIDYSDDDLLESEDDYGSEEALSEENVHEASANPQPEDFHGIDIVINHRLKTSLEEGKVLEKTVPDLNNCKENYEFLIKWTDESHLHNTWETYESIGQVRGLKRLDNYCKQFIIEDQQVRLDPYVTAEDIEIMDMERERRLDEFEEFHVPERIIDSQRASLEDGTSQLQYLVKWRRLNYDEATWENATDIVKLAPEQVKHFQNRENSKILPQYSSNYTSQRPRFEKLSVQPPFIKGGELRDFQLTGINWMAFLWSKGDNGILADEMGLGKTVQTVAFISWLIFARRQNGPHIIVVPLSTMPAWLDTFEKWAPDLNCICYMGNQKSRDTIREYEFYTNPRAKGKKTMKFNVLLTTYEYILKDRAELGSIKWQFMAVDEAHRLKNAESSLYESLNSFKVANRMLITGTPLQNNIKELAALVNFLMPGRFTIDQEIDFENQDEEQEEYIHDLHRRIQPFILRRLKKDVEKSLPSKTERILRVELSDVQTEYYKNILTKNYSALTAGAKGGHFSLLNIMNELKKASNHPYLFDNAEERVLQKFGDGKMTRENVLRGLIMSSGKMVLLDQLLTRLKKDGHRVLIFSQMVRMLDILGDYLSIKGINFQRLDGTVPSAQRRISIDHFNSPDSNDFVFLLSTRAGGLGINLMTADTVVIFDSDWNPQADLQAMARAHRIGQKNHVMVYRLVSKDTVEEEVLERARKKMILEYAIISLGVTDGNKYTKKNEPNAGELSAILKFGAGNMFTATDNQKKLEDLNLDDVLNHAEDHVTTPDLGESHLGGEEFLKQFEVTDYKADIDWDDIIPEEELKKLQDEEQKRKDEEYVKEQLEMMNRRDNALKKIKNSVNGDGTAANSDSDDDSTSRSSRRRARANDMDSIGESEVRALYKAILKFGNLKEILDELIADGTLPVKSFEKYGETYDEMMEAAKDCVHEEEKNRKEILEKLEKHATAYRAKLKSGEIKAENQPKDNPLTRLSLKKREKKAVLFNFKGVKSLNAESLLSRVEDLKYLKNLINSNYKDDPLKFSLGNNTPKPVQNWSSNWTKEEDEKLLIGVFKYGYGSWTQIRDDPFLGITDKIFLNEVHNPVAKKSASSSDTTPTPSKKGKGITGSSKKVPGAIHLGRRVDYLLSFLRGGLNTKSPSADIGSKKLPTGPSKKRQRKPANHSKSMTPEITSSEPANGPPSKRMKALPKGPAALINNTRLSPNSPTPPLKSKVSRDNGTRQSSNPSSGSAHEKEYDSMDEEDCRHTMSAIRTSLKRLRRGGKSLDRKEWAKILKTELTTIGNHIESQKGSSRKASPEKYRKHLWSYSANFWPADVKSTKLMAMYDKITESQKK

The structures appear in SMILES notation. For some of these results: Entries with a potency or affinity are not part of this list.

Sequence of Protein translocase subunit SecA (Escherichia coli (strain K12)) (P10408 whole entry): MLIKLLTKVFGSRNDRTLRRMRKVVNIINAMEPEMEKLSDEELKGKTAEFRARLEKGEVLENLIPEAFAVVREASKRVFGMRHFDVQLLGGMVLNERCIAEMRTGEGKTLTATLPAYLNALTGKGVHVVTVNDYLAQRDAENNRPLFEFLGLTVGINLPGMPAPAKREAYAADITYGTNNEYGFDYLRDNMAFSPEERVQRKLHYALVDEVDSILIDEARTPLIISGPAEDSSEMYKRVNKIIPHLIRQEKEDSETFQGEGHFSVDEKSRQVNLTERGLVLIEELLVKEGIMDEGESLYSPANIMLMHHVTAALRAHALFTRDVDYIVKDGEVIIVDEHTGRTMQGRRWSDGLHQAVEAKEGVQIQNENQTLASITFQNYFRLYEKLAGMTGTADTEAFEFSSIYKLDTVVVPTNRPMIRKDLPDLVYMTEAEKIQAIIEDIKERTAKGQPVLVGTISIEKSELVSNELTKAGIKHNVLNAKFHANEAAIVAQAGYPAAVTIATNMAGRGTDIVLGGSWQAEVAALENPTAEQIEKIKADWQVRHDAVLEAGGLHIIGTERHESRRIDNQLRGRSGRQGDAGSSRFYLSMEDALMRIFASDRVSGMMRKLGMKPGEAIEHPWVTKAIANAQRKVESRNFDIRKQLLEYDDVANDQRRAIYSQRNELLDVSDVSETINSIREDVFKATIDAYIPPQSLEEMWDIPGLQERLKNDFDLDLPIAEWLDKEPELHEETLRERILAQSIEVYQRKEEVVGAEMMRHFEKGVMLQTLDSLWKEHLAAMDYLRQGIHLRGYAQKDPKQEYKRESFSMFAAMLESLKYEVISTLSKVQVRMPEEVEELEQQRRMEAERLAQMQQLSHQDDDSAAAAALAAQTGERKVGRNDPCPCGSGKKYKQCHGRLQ
Sequence of Sialic acid-binding Ig-like lectin 9 (Homo sapiens) (Q9Y336 whole entry): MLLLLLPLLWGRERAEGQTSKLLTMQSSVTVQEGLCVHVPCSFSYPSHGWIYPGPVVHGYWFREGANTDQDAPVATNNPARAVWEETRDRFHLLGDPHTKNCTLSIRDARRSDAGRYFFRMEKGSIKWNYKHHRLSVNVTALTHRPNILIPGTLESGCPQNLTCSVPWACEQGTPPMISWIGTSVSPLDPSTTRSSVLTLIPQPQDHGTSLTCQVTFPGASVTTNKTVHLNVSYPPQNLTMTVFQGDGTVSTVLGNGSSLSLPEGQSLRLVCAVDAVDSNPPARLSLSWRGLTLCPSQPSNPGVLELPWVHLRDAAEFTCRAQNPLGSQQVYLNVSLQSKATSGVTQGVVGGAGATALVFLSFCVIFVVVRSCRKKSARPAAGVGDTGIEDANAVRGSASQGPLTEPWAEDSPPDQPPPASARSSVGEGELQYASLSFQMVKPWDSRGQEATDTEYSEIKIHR

In the case of `CCn1ccnc1CN1CCC(CCC(=O)Nc2ccccc2Cl)CC1`, the Percent Effect was -1.09% in test [1]; 5.41% in test [2]; 7.23% in test [3]; 6.89% in the test on Trypanosoma cruzi; 12.2% in test [4]; -1.37% in test [5]. Also, the Percent Effect in the test filed under Homo sapiens is 10.8%; in test [6] it was 1.6%; in test [7], 7.32%; in test [8], 83.4%.

For the compound `CC(C)c1nc(C2CCCN2CC(=O)Nc2ccc(Cl)cn2)no1` (stereo not given), the Percent Effect is -10.5% in [1]; 18.7% in [2]; 16.2% in test [3]; 5.62% in the test on Trypanosoma cruzi; -4.88% in [4]; 8.23% in test [5]. Further, the Percent Effect in the test filed under Homo sapiens was 4.35%; in test [6] it was 5.79%; in test [7] it was 10.3%; in [8], -14.8%.

As for `CCOCC1CN(S(C)(=O)=O)Cc2cnn(CC3CCOCC3)c21` (stereo not given), the Percent Effect in test [1] is -3.9%; in test [2], 1.3%; in [3], -0.726%; with Trypanosoma cruzi, -5.94%; in [4] it was -5.26%; in test [5], 10.5%. The Percent Effect in the test filed under Homo sapiens was 0.606%; in test [6], 3.68%; in test [7], 12.8%; in test [8], -2.94%.

Turning to `Cn1cc(CN2CCC3(CC(=O)N(c4ccc5c(c4)OCO5)C3)C2)cn1` (stereo not given), the Percent Effect is -2.97% in test [1]; 1.3% in test [2]; -2.34% in test [3]; 1.85% with Trypanosoma cruzi; -2.43% in test [4]; -1.15% in [5]. Also, the Percent Effect in the test filed under Homo sapiens is 4.19%; in test [6], 4.74%; in [7], 5.13%; in [8], -0.178%.

Turning to `CCN(CC)C1CCN(C(=O)NCc2nncn2CC)CC1`, the Percent Effect is -3.6% in [1]; 13.3% in test [2]; -2.94% in test [3]; 3.41% in the test with Trypanosoma cruzi; 3.55% in [4]; 12% in [5]. Further, the Percent Effect in the test filed under Homo sapiens was 21.2%; in test [6] it was 0.526%; in test [7] it was 7.69%; in test [8], -11.2%.

Turning to `Cc1cccc(CN2CCc3nnc(CN4CCCC4=O)n3CC2)n1`, the Percent Effect was -3.64% in test [1]; 14.3% in test [2]; 1.97% in test [3]; -2.06% with Trypanosoma cruzi; -2.28% in test [4]; 8.67% in test [5]. Further, the Percent Effect in the test listed under Homo sapiens was 9.65%; in test [6] it was 4.83%; in test [7], 10%; in test [8] it was -8.05%.

Consider `Cc1nn(C)c(N2CCOCC2)c1CNC1CCc2cc(F)ccc21` (stereo not given), for which the Percent Effect was -1.4% in test [1]; 20.8% in test [2]; 4.82% in [3]; -2.8% in the test on Trypanosoma cruzi; 11.7% in test [4]; 7.72% in [5]. For the same compound, the Percent Effect in the test filed under Homo sapiens is 0.31%; in test [6], 6.86%; in test [7] it was 18.8%; in test [8], -4.69%.
